Assay outcomes as filed in PubChem BioAssay.
Vc quorum ag: inducers of Vibrio cholerae quorum light production without autoinducers, primary screen, BH1578 luxS cqsA deficient, single point; V. cholerae BH1578 lux reporter, luminescence, 6 h; 0.16% of 350,000 active; activation, % at 18.7 µM; AID 588436, 2011; in the data active means activation mostly above about 9.7%, no sharp cut-off; inconclusive means no clear call, values can overlap the other calls; inactive means mostly below about 3.7%
GDH-TPI counter: GDH-TPI coupling enzyme inhibitors, primary screen, artefact control for M. tuberculosis FBA inhibitor project, biochemical, absorbance, full deck | GDH-TPI coupled enzyme counterscreen, NADH absorbance | 1.2% of 360,000 active | inhibition, % at 4.8 µM; in the data active means inhibition above about 30%;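 further: 0% = DMSO wells and 100% = wells lacking the enzyme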
Rv3671c protease: Rv3671c serine protease inhibitors, primary screen, biochemical, fluorescence polarization, M. tuberculosis H37Rv; inhibition, % at 5.96 µM; 0.048% of 320,000 active; AID 2606, 2010; in the data active means inhibition above about 38%;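 further: extracellular domain of Rv3671c used as enzyme; 0% = enzyme with DMSO and 100% = no enzyme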
UGM FP inh: M. tuberculosis UGM enzyme inhibitors, primary screen, biochemical, fluorescence polarization, single point; UDP-galactopyranose mutase (Mycobacterium tuberculosis (strain ATCC 25618 / H37Rv)), …; purified UGM, fluorescence polarization probe displacement; inhibition, % at 10 µM; 0.06% of 320,000 active; in the data active means inhibition above about 10%, passing the limit was not always enough; inconclusive means no clear call, values can overlap the other calls
Target sequence (P9WIQ1 whole entry, looked up): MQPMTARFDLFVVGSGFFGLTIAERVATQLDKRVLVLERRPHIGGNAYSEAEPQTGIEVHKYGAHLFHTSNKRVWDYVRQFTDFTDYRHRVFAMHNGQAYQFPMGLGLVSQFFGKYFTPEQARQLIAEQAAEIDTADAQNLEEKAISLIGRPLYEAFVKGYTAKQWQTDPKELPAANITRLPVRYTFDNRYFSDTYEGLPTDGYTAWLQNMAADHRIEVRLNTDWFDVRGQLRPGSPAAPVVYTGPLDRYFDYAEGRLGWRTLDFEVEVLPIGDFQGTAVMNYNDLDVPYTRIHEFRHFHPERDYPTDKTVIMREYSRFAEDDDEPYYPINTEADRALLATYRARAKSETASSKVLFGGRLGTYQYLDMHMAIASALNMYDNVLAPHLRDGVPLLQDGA
FBA Mtb inh: Mtb FBA enzyme inhibitors, primary screen, biochemical, fluorescence, strain H37Rv. Fructose-bisphosphate aldolase (Mycobacterium tuberculosis (strain ATCC 25618 / H37Rv)), …. purified M. tuberculosis FBA, fluorescence read-out. inhibition, % at 1 µM. 2.3% of 360,000 active. AID 588726, 2011; in the data active means inhibition above about 27%;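 further: 0% = vehicle and 100% = reference inhibitor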
RecA splice inh: Mtb RecA intein splicing inhibitors, primary screen, biochemical, fluorescence, HTS. cell-free RecA intein splicing. 0.75% of 290,000 active. Protein RecA (Mycobacterium tuberculosis (strain ATCC 25618 / H37Rv)), P9WHJ3. inhibition, % (test concentration not listed); in the data active means inhibition above about 30%; inconclusive means no clear call, values can overlap the other calls;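 further: 0% = vehicle wells and 100% = reference inhibitor control wells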
* marks the source's active call; other numbers are inactive results; i = inactive; ? = inconclusive; . = no result given; + = active, no number. Most compounds without a hit are left out; they make up all but 4.1% or so of the library.

SMILES	Vc quorum ag	GDH-TPI counter	Rv3671c protease	UGM FP inh	FBA Mtb inh	RecA splice inh
Cc1cc2[nH]c(=O)c(=O)[nH]c2cc1S(=O)(=O)NCc1ccc(Cl)cc1	i	24	5	-1	48*	2
O=C1N=C(N2CCN(c3ccccc3)CC2)S/C1=C/c1ccco1	0	34*	0	0	-1	4
COc1cccc(/C=C2\SC(N3CCCC(C)C3)=NC2=O)c1OC (centres undefined)	i	33*	3	-1	0	0
O=C(O)CC/C(=N\Nc1ccc(S(=O)(=O)N2CCCC2)cc1[N+](=O)[O-])c1cccs1	0	25	.	.	-6	.
N#Cc1nc(-c2ccc(Cl)cc2)oc1NCc1ccco1	8	7	-15	-3	175*	0
O=C(Nc1ccccc1SCC1CSc2nc3ccccc3c(=O)n21)c1ccccc1 (centres undefined)	i	0	7	5	-2	-8
O=C(NCCN1CCOCC1)c1ccc2c(c1)N(Cc1ccccc1)CCS2	1	9	-13	0	118*	-10
CCCCn1nc(C(=O)Nc2cc(C(F)(F)F)ccc2N2CCOCC2)ccc1=O	-4	-2	-13	1	-1	.
CCCCNC1=CC(=O)C(NCCCC)=CC1=O	5	26	.	.	-3	.
COC(=O)C1=C(SC)N(c2ccc(OC)cc2)C(c2ccccc2)CC1=O (centres undefined)	0	33*	-1	3	0	-3
CCn1c(=O)c2cc(C(=O)N3CCCC3)sc2c2ccccc21	.	.	.	.	.	1
CC[C@@H](NS(=O)(=O)c1ccc(C)cc1)C(=O)Oc1ccc2c3c(c(=O)oc2c1)CCC3	-1	4	2	.	+	28
COc1ccccc1NC(=O)C1=C(C)N(c2ccccc2)C(=S)NC1c1cccc(C(F)(F)F)c1 (centres undefined)	i	4	0	-1	0	1
CC(C(=O)Nc1ccc(N(C)C)cc1)N1C(=O)c2ccccc2S1(=O)=O (centres undefined)	-1	-1	-7	0	-1	-3
CCc1ccc(S(=O)(=O)c2n[nH]n3c2nc(=O)c2ccccc23)cc1	-2	4	-6	2	25	-5
COc1cccc(Oc2coc3c(CN4CCOCC4)c(O)ccc3c2=O)c1	i	26	-4	1	115*	-9
COC(=O)c1c(N)n(CCCN2CCOCC2)c2nc3ccccc3nc12	i	2	4	2	158*	-138
CCOc1ccccc1N1C(=O)NC(=O)/C(=C/c2ccc3c4c(cccc24)CC3)C1=O	i	24	-10	-4	38*	2
O=C(Nc1cccs1)Nc1nnc([C@@H]2C[C@H](O)[C@@H](CO)O2)s1	i	7	.	.	1	.
O=C(CSc1cccc2cccnc12)N/N=C/c1ccc(O)cc1	8	47*	8	-2	16	-2
CC1(C)Cc2c(sc3[nH]c(=S)n(Cc4ccco4)c(=O)c23)CO1	i	37*	-1	-1	-4	0
COc1cc2cc(Oc3ccc4ccc(=O)oc4c3)c(=O)oc2cc1OC(C)=O	-1	28	3	2	9	-68
COc1ccccc1CNS(=O)(=O)c1c(C(=O)N2CCCCCC2)c(C)n(C)c1C	1	-4	2	0	1	-1
CCOC(=O)c1nn(-c2ccc(C)cc2)cc1O	+	9	-1	-1	8	-4
CCOc1ccc2c(c1)C(NC(C)=O)C(=O)N2CCN1CCOCC1 (centres undefined)	i	2	.	0	-1	43*
SMILES	Vc quorum ag	GDH-TPI counter	Rv3671c protease	UGM FP inh	FBA Mtb inh	RecA splice inh
CCN(Cc1ccc(OC)c(F)c1)C(=O)C1CCCO1 (centres undefined)	5	-5	0	-1	2	0
O=C1NC(Cc2ccc(O)cc2)c2nc3ccc(Cl)cc3c(=O)n2-c2cc3ccccc3cc21 (centres undefined)	i	18	.	.	-2	.
O=C(NC(c1ccc(Cl)cc1)c1cnccn1)C1CCN(CCCc2ccccc2)CC1 (centres undefined)	-1	10	.	.	-1	.
C[C@@H]1NC(=O)N(c2ccc(F)cc2)C1=O	i	1	.	2	-4	-1
COCCNc1nc(NCCN2CCNC2=O)c2sc(-c3ccccc3)cc2n1	-1	21	.	.	12	.
CC(=O)NC1C(=O)N(CCN2CCOCC2)c2ccc(Br)cc21 (centres undefined)	-6	5	11	-1	-1	51*
CC(Sc1ccc(S(=O)(=O)N2CCCCCC2)cn1)C(N)=O (centres undefined)	-2	4	.	.	-1	.
Cn1c(C(=O)NCCN2CCOCC2)cc2c(=O)n3ccccc3nc21	i	22	3	0	+	-484
O=C(COC(=O)c1ccccn1)c1ccc([N+](=O)[O-])cc1	0	-2	5	0	-3	-8
CC(=O)c1ccc(NS(=O)(=O)c2ccc(N/C=C/C(=O)c3ccc(F)cc3)cc2)cc1	0	61*	-151	0	-2	-22
O=c1[nH]c(-c2ccccn2)cc2ccccc12	0	20	-12	1	121*	5
CC(C)(c1ccc(O)cc1)c1ccc(O)cc1	0	6	-11	3	-2	3
C=CCn1c2ccccc2c(=O)c2cc(C#CC[C@@H](C)O)ccc21	i	13	-25	4	+	.
CCOc1cc(/C=N/NC(=O)c2ccc3c(c2)OCCO3)cc(Br)c1O	i	41*	-1	0	5	-1
CC(C)N1CCc2c(sc(N)c2C#N)C1	i	32*	-15	3	22	-52
Cc1ccc2nc(-c3cccnc3)oc2c1	0	-6	-2	1	41*	-3
COc1ccc(C(N)=O)c(OCC(=O)Nc2cc(C)on2)c1	i	-6	4	1	1	.
NC(=O)C1C2C=CC(C2)C1c1ccccc1 (centres undefined)	-1	0	.	.	0	.
O=C(O)COc1ccccc1/C=C1\SC(=S)N(NC(=O)c2ccccc2O)C1=O	-1	33*	-9	-1	-3	-4
COC(=O)c1ccc(NS(=O)(=O)NC(=O)c2cn(C)c3ccccc23)cc1	-6	7	2	2	4	2
